Bioassay records from PubChem BioAssay.
Compounds with a hit are over-represented: about 15% of the library has one in this group of screens.
ELG1 DNA repair: inhibitors of ELG1-dependent DNA repair in HEK293T cells; HEK293T ELG1-luciferase reporter, luminescence, 16 h; DNA damage induced by 5-fluorouridine; actives 2.3% (n = 330,000); Potency, µM (highest dose often 46.1 µM), inactives show at the highest dose activity change, negative = inhibition, most hits filed as inhibitors; note: nearly all actives have a fitted effect of over 55% in size
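Cells (2,000 per well) received 5-fluorouridine plus test compound or DMSO and were incubated 16 hr at 37 °C, 5% CO2. Luciferase activity was read by luminescence 30 min after ONE-Glo addition; signal suppression marked inhibition of damage-induced ELG1 function.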
RORg inh: inhibitors of mouse ROR gamma transcriptional activity; P51450; Drosophila S2 Gal4-RORgamma UAS-luciferase reporter, 20 h; AID 2551; actives 5.4% (n = 310,000); Potency, µM (highest dose often 53.6 µM), for the others: at the highest dose activity change, negative = inhibition, hits mostly inhibitors; note: nearly all actives have a fitted effect of over 60% in size
Target sequence (P51450 whole entry, looked up, the tested form may be a part): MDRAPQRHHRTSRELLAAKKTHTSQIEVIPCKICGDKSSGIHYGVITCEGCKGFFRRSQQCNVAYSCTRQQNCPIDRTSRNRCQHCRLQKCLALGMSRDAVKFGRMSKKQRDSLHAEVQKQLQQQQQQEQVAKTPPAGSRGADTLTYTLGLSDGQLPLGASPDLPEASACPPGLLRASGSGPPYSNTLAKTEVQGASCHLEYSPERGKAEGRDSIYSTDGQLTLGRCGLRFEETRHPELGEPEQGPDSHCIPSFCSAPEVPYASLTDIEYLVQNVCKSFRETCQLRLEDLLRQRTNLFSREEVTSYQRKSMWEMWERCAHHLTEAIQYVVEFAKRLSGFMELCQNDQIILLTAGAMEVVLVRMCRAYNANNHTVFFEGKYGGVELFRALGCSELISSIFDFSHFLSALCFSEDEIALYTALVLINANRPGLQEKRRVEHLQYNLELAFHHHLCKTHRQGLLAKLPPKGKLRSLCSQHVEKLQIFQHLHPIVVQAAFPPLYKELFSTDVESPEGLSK
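Drosophila Schneider cells stably carrying a metallothionein-driven Gal4 DBD–ROR gamma fusion and a UAS-Photinus luciferase reporter were exposed to compound for 1 hr, then induced with copper sulfate (700 uM final) for 20 hr at ambient temperature before luminescence reading.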
TDP1 cell CPT: DT40-hTDP1 cell growth loss with CPT | actives 12% (n = 420,000) | chicken DT40 Tdp1-/-;hTDP1 cells + 20 nM CPT, ATP luminescence, 48 h | Potency, µM (titrated, usually from 46.2 µM), for the others: top-dose activity change, negative = growth inhibition, most hits filed as inhibitors; note: nearly all actives have a fitted effect of over 55% in size
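Chicken DT40 Tdp1-/- cells stably complemented with human TDP1 were seeded at 400 cells/well in medium containing 20 nM camptothecin, exposed to pin-transferred compounds, and grown at 37 °C for at least 48 hr. Viability was read as ATP luminescence.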
Gal4-VP16 FLuc: Gal4-VP16 reporter inhibition counter-screen; Drosophila S2 Gal4-VP16 UAS-luciferase, luminescence, 20 h; Potency, µM (series often up to 53.6 µM), inactives show at the top dose activity, negative = inhibition, actives largely listed as inhibitors; actives 3.5% (n = 310,000); AID 2546;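 note: Gal4-VP16 expression switched on by copper sulfate through the metallothionein promoter; nearly all actives have a fitted effect of over 50% in size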
ALOX12 inh: inhibitors of human 12S-lipoxygenase ALOX12; actives 1.1% (n = 580,000); AID 1671190; purified 12hLO, xylenol orange hydroperoxide absorbance; Potency, µM (highest dose often 108 µM), without a hit: at the highest dose activity change, negative = inhibition, usual class: inhibitors
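Hydroperoxide product was detected by ferrous iron/xylenol orange as the 573 to 405 nm absorbance ratio. Arachidonic acid at 40 uM (final) was turned over for 30 min at room temperature by 150 nM human 12hLO, pH 7.0 Hepes buffer, after 15 min compound preincubation.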
TDP1 cell noCPT: qHTS for Inhibitors of human tyrosyl-DNA phosphodiesterase 1 (TDP1): qHTS in cells in absence of CPT. DT40 Tdp1-/- hTDP1 cells, no CPT, ATP luminescence, 48 h. actives 15% (n = 420,000). Potency, µM (top dose mostly 46.2 µM), without a hit: at the highest dose activity change, negative = growth inhibition, most hits filed as inhibitors; note: nearly all actives have a fitted effect of over 55% in size
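Seeded 400 DT40-hTDP1 cells/well (vehicle DMSO, no 20 nM CPT); pinned compounds; ≥48 hr at 37 °C; CellTiter-Glo luminescence as viability measure.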
* hit, by the source's call; ? = inconclusive; / = no result shown; [ ] = remark or other dose. Calls come from the whole dose curve; as a rule, active = well fitted curve in the direction sought with a large enough effect; inconclusive = small, poorly fitted or top-dose-only effect, or another doubt; inactive = no such curve, though single readings can be large; an effect the other way counts as inactive or inconclusive. % is set by controls: 0 for no effect and ±100 for the full control effect; potency is the fitted concentration of half-maximal effect.

SMILES	ELG1 DNA repair	RORg inh	TDP1 cell CPT	Gal4-VP16 FLuc	ALOX12 inh	TDP1 cell noCPT
O=C(/C=C/c1ccc(Cl)cc1Cl)c1nc2ccccc2[nH]1	6%	-45%	12µM*	1%	0%	?
COc1ccc(C(=O)CC(=O)C(=O)Nc2ccccc2C(F)(F)F)cc1	?	6.3µM*	10µM*	7.1µM*	0%	6.5µM*
Cc1c(C(=O)OC(C)C)sc(NC(=O)C2c3ccccc3Oc3ccccc32)c1C(=O)OC(C)C	/	/	23µM*	/	-20%	23µM*
Cc1ccc(NC(=S)NNS(=O)(=O)c2ccc3ccccc3c2)cc1Cl	?	11µM*	17%	?	40µM*	-7%
Cc1ccc(OCCSc2ncnc3sc(C)c(C)c23)cc1C	5%	11µM*	-29%	-15%	4%	?
COC(=O)[C@@]12CCCCN1[C@H](c1ccc(SC3CCCCC3)cc1)[C@@H]1C(=O)N(C)C(=O)[C@@H]12	2%	/	?	/	-28%	?
O=C(N/N=C/c1cc([N+](=O)[O-])ccc1O)c1cccc(NC(=O)c2cccc(Cl)c2)c1	?	4.5µM*	5.2µM*	?	?	3.3µM*
CCOC(=O)N1CCN(Cc2nc3cc(NC(=O)c4cccs4)ccc3n2CC)CC1	-14%	29%	23µM*	21%	2%	26µM*
COc1cc(NC(=O)CN2c3cccc4cccc(c34)S2(=O)=O)cc(OC)c1OC	-26%	-75%	?	?	286%	21µM*
COc1ccc(S(=O)(=O)N2CCC3(CC2)OCCN3S(=O)(=O)c2ccc(OC)cc2)cc1	-13%	/	?	/	-24%	?
CCOC(=O)c1nc2cc3n(c(C)c-2c1C)C(C)C(CC)=C3C (centres undefined)	/	/	21µM*	/	-3%	18µM*
CC1(c2ccc3ccccc3c2)NC(=O)N(CC(=O)N2CCN(Cc3ccccc3)CC2)C1=O (centres undefined)	-25%	/	8.2µM*	/	/	4.6µM*
CC(=O)Nc1ccc(C(=O)N2CCCCC2c2cc(C(=O)Nc3ccccc3Cl)no2)cc1 (centres undefined)	/	/	-18%	/	11%	-1%
Cc1[nH][nH]c(=O)c1C(c1ccc(OCc2ccccc2)cc1)c1c(C)[nH][nH]c1=O	/	/	/	/	37%	/
CCS(=O)(=O)c1ncc(Cl)c(C(=O)N2CCN(c3cccc(Cl)c3)CC2)n1	/	/	0.26µM*	/	0%	0.21µM*
Cc1cc2ncc(-c3ccc(Cl)cc3)c(N)n2n1	?	?	?	?	19%	?
CCOC(=O)C1CCN(CC(O)COc2ccc(C(C)(C)CC)cc2)CC1 (centres undefined)	-17%	4%[10 µM]	16µM*	-19%	-15%	18µM*
O=C(NN1C(=O)NC2(CCCCC2)C1=O)c1ccc(-c2ccc([N+](=O)[O-])cc2)o1	-4%	23%	21µM*	-4%	?	21µM*
Cn1cnc2nc(Cl)nc(Cl)c21	/	/	1.6µM*	/	?	1.2µM*
CC(C)N(Cc1nc(-c2ccccc2)no1)C(=O)c1ccc(Cl)cc1	-12%	?	18µM*	-1%	?	18µM*
Cc1ccccc1-c1nc(C#N)c(NCCc2ccccc2)o1	/	/	/	/	-19%	/
O=C(Nc1ccc2c(c1)OCO2)c1cc(C2CCCN(C(=O)C3CCCCC3)C2)on1 (centres undefined)	/	/	23µM*	/	-4%	?
Cc1ccc2ccc[n+](Cc3ccccc3)c2c1	5%	/	16µM*	/	-1%	9.2µM*
Cc1ccc(S(=O)(=O)N2CCCN(CCS(=O)(=O)CCC(N)=O)CC2)cc1	/	/	/	/	-17%	/
COc1ccc2nc(N=NC3=C(O)CC(C)(C)CC3=O)sc2c1	3%	11µM*	5.2µM*	?	-13%	5.8µM*
SMILES	ELG1 DNA repair	RORg inh	TDP1 cell CPT	Gal4-VP16 FLuc	ALOX12 inh	TDP1 cell noCPT
CCOc1cc(CNCc2ccccc2)ccc1OCC(=O)NC1CCCCC1	-8%	20%	18µM*	-3%	8%	16µM*
Cc1cc(NC(=S)N(Cc2ccc(Cl)cc2)Cc2ccc(C(=O)O)cc2)ccc1Cl	0%	40%	0%	-8%	40µM*	6%
CCCCN(Cc1cc2ccccc2[nH]c1=O)S(=O)(=O)c1ccc(C)cc1	?	35%	?	-2%	312%	23µM*
Cc1noc(C)c1[S+](=O)([O-])N1CCCC2(C1)C(=NC1CCCCC1)NC(=O)N2c1cccnc1 (centres undefined)	/	/	/	/	87%	/
Cc1ccc2[nH]c(=O)c(CN(c3cccc(C)c3C)S(=O)(=O)c3ccccc3)cc2c1	-14%	-16%	16µM*	-9%	/	5.8µM*
O=C(CCCc1ccccc1)N1CCN(C(=O)c2nnn3c2COC(c2ccccc2)C3)CC1 (centres undefined)	/	/	/	/	-2%	/
Nc1ccc2nc(-c3ccccc3)cnc2c1	/	/	0%	/	13%	-23%
CCn1c(C)c(C)c2cc(C(=O)NCCc3ccco3)ccc21	2%	17%	-13%	-7%	-11%	-2%
CC(C)NC(=O)CCCN1C(=O)c2ccccc2Sc2ncccc21	20%	0%	-6%	3%	0%	6%
O=C(CCNC(=O)C1CCCC1)NC1CCCC1	/	/	/	/	4%	/
CCn1c(/C=C/Nc2ccccc2)[n+](CC)c2ccc(Cl)cc21	?	24%	23µM*	1%	?	21µM*
c1ccc2[nH]c(CN3CCN(c4ncnc5c4oc4ccccc45)CC3)nc2c1	?	33%	23µM*	1%	-8%	23µM*
CC(C)OCCCNc1nc2c(c(=O)n(C)c(=O)n2C)n1Cc1ccccc1Cl	/	/	/	/	-1%	/
COc1cccc(Nc2nc(N)c([N+](=O)[O-])c(N3CCOCC3)n2)c1	23µM*	43%	?	3%	0%	23µM*
Cc1ccc(/C=C/c2onc(C)c2S(=O)(=O)N2CCC(C(=O)Nc3cc(F)ccc3F)CC2)cc1	/	/	?	/	-13%	-21%
Cc1ccc(NC(=O)COc2cccc3ccc(C)nc23)c(Br)c1	-10%	-29%	?	-1%	4%	23µM*
COc1cccc(CNC(=O)CCc2cn(Cc3ccccc3Cl)c3ccccc23)c1	/	/	?	/	-25%	18µM*
